Measurements published in PubChem BioAssay (NCI).
The panel holds about 83,000 compounds, 20% with a hit somewhere; the sample as a whole holds those more often.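 96-well plates, one dose, 48 hours. Percent growth reported; active if below 10.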 Values without a mark were called inactive. Active and inactive are the calls of the source.

How the values were obtained:
Assay in all cases: NCI-60 one-dose screen, 48 h (100 = growth as untreated, 0 = no growth, -100 = all killed)
Details in all cases: 10 µM unless noted
[1] = test system: NCI-H23 lung
[2] = test system: NCI-H226 lung
[3] = test system: NCI-H322M lung
[4] = test system: HOP-62 NSCLC
[5] = test system: NCI-H460 lung
[6] = test system: HOP-92 NSCLC
[7] = test system: NCI-H522 lung
[8] = test system: A549/ATCC NSCLC
[9] = test system: 786-0 renal
[10] = test system: COLO 205 colon
[11] = test system: DU-145 prostate
[12] = test system: K-562 leukemia
[13] = test system: MALME-3M melanoma
[14] = test system: MDA-MB-231 breast
[15] = test system: RXF 393 renal
[16] = test system: SF-268 CNS
[17] = test system: SF-295 CNS
[18] = test system: UACC-257 melanoma
[19] = test system: M14 melanoma

Row | SMILES | growth [1] | growth [2] | growth [3] | growth [4] | growth [5] | growth [6] | growth [7] | growth [8] | growth [9] | growth [10] | growth [11] | growth [12] | growth [13] | growth [14] | growth [15] | growth [16] | growth [17] | growth [18] | growth [19]
1 | O=C([C@@H](COCc1ccccc1)N1C(=O)[C@@H](N2C(=O)OC[C@@H]2c2ccccc2)[C@H]1/C=C/c1ccccc1)N1CCC(CCN2CCCCC2)CC1 | 87% | 93.8% | 83.2% | 77.8% | 94.2% | 76.1% | 57.1% | 75.4% | 83.3% | 65.1% | 100% | 55.8% | -22.3% (active) | 72.6% | 88.7% | 77.2% | 102% | 64.1% | 97.8%
2 | COc1cnc2c(c1)C(=O)c1c-2n(CCCN2CCNCC2)c(=O)c2cc([N+](=O)[O-])ccc12 | -63.6% (active) | -59.4% (active) | -72.2% (active) | -67.2% (active) | -42.3% (active) | 22.8% | -48.2% (active) | -87.2% (active) | -85.8% (active) | 14.4% | -85.1% (active) | -50.1% (active) | -71.4% (active) | -77.4% (active) | 0.0319% (active) | -66.6% (active) | -14.7% (active) | 46.3% | -83.1% (active)
3 | COc1ccc(/C=C/C(=O)c2c(O)c(C)c(O)c3c2OC2=CC(O)=C(C(C)=O)C(=O)[C@]23C)cc1 | -32.9% (active) | -28.2% (active) | -17.9% (active) | -40% (active) | 1.69% (active) | -18.8% (active) | -32.2% (active) | -26.8% (active) | -29.7% (active) | -74.1% (active) | 8.23% (active) | -21.3% (active) | -57.1% (active) | -26.2% (active) | -33.3% (active) | -17.5% (active) | -22.7% (active) | -19.2% (active) | -7.97% (active)
4 | COc1ccc(N(Cc2cc(OC)c(OC)c(OC)c2)C2OC(=O)c3ccccc32)cc1 (centres undefined) | 36.7% | 67.2% | 52.4% | 28.1% | 10.4% | 51.3% | -17.2% (active) | 23.7% | 61.8% | -3.48% (active) | 25.5% | 17.7% | 31.3% | 41.1% | -31.7% (active) | 44% | 16.3% | 70.8% | 25.7%
5 | CC1=C(NCCN2CCCC2)C(=O)c2c(OCc3ccc(C(F)(F)F)cc3)cccc2C1=O | 90.2% | 91.3% | 91% | 86.9% | 68.9% | 32.5% | 100% | 85% | 67% | 82.4% | 92.1% | -14.8% (active) | 104% | 81.4% | 88.5% | 77.1% | 76.7% | 65.1% | -82.2% (active)
6 | COc1cc(OC)c(/C=C/S(=O)(=O)Cc2ccc(OC)c(N)n2)c(OC)c1 | 26.6% | 59.6% | 36.3% | 11.6% | 8.27% (active) | 79.9% | -36.1% (active) | 6.41% (active) | 15.9% | -70.7% (active) | 2.86% (active) | 8.04% (active) | 59.2% | 15.3% | 43.8% | 39% | 6.52% (active) | 47.8% | 11.2%
7 | C=C1CCC2C3(C)COC(C)(C)OC3CCC2(C)C1C/C=C1/C(=O)OCC1OC(C)=O (centres undefined) | 50.4% | 50.3% | 100% | 112% | 95.4% | 123% | -88.7% (active) | 61.7% | 48.5% | -0.595% (active) | 42.4% | 9.82% (active) | 71.9% | 86.2% | -53.8% (active) | 63.4% | 116% | 20.2% | 19.3%
8 | COc1ccc(CNc2nccnn2)cc1 | 94.6% | 92% | 103% | 98.6% | 106% | 108% | 85.4% | 96.9% | 107% | 95% | 112% | 96.2% | 100% | 106% | 88.1% | 103% | 101% | 107% | 96%
9 | CS(=O)(CCCCN=C=S)=NC(=O)c1c(F)c(F)c(F)c(F)c1F (centres undefined) | 96.7% | 99.6% | 108% | 111% | 88.4% | 107% | 57% | 80.3% | 89% | 89.4% | 91.1% | 60.8% | 58.7% | 91.8% | 94.2% | 101% | 97.8% | 83.5% | 98.4%
10 | COc1ccc(C(=O)c2sc3nc4c(cc3c2N)CCCC4)cc1OC | 39.3% | 37.1% | 86.8% | 38.5% | 13% | 67.3% | 12.6% | 41.4% | 66.1% | 16.5% | 62% | 10.9% | 63% | 46.3% | 31.6% | 63.9% | 28.6% | 79.6% | 27.7%
11 | COc1cc(NCCCCN=C(N)N)c2ncccc2c1 | 13.9% | 98.9% | 73.5% | 80.9% | 104% | 68.8% | -9.41% (active) | 86.8% | 91.6% | 82.6% | 108% | 84.6% | 13.6% | 63.5% | 112% | 30.4% | 87% | 102% | 96.5%
12 | NC1=CC(=O)C(=O)c2ccccc21 | 72.7% | 98.1% | 102% | 98.2% | 106% | 106% | 80.6% | 112% | 92.8% | 117% | 102% | 71% | 45.7% | 77.5% | 100% | 93.3% | 80.7% | 51.5% | 68.1%
13 | COc1ccc(CN2C(=O)/C(=C\c3cc(OC)c(OC)c(OC)c3)c3cc(OC)ccc32)cc1 | -44% (active) | -21.1% (active) | 8.29% (active) | 17.1% | -42.2% (active) | 37.6% | -70.1% (active) | 3.05% (active) | 9.78% (active) | -46.3% (active) | 7.67% (active) | 1.94% (active) | 36.4% | 11.1% | -53% (active) | 7.98% (active) | 39.7% | 25.7% | -28% (active)
14 | Oc1ccc2c(=S)cc(-c3ccc(Br)cc3)oc2c1O | -13.7% (active) | 90.5% | 10.5% | 28.7% | 3.24% (active) | -18.9% (active) | -27% (active) | 3.47% (active) | 28.1% | 103% | 25.5% | 20.7% | 38.3% | 3.73% (active) | 33.4% | 9.4% (active) | 100% | 67.5% | 12.3%
15 | Nc1nc2c(c3ncccc13)C(c1ccc(Cl)c(Cl)c1)Cc1ncccc1-2 (centres undefined) | 32.7% | 70.8% | 40.9% | 28% | 12.5% | 59% | -6.27% (active) | 22.7% | 29.9% | 1.52% (active) | 35.5% | 11% | 47.1% | 28.9% | -25.4% (active) | 44.8% | 1.19% (active) | 35.4% | 20%
16 | COc1ccc2nc3cc(Cl)ccc3c(N3CCN(c4nccc(Nc5ccc(Cl)cc5)n4)CC3)c2c1 | 86.4% | 99.8% | 97.5% | 88.1% | 67% | 34.8% | 51.8% | 76.4% | 42.2% | 95.7% | 75.5% | 10.8% | 120% | 60.3% | 53.1% | 53.7% | 84.1% | 88.7% | 43.4%
